Laboratory results published in PubChem BioAssay (NCATS).
Results filed as inconclusive are left out. Active and inactive are the calls of the source. Calls follow the shape of the dose curve; as a rule, active = well fitted curve in either direction with a large enough effect (not every such curve was filed as active); inconclusive = small, poorly fitted or top-dose-only effect, or another doubt; inactive = flat fitted curve, though single readings scatter.

Experiment: AP1 Signaling Pathway (AID 357)
Conditions: ME-180 (cervical carcinoma) AP-1-bla reporter, EGF-induced, beta-lactamase ratio, 5 h; at 17.2 µM (top of the series) unless noted
How it was run: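 Read-out was the 460nm/530nm emission ratio (excitation 405nm) after CCF4 loading for 2.5 hours at room temperature. Cells carried an AP-1-driven beta-lactamase reporter, were stimulated with EC50 EGF plus compound for 5 hours, and AC50 values came from titrations.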
% is scaled to controls: 0 for no effect and ±100 for the full control effect.

Activity change, negative = inhibition, inactive:
CCCCCCCCCCCCCCCC(O)C(N)CO (centres undefined) -23.5%
Nc1ccc2oc(-c3cc(Br)ccc3Cl)nc2c1 -29.4%
CCC1CCCCN1c1nc(-c2cccc(OC)c2O)nc2ccccc12 (centres undefined) -8.8%
O=C(NCc1cccnc1)/C(=N\O)c1ccccc1 -8.53%
CCCCCCn1cc(C(=O)O)c(=O)c2ccccc21 -9%
CC1(C)Cc2c(c(-c3ccco3)[nH]c(=O)c2C#N)CS1 -2.31%
Cc1ccc(OCC(=O)N2CCC(N3CCCCCC3)CC2)cc1 3.92%
OCCNc1nc(-c2ccccc2)c2ccccc2n1 -11.6%
CCCCCSc1nc(N2CCOCC2)c2c(c1C#N)CC(C)(C)OC2 -13.1%
CC1(C)Cc2c(c(N3CCOCC3)nc3snc(Br)c23)CO1 -5.9%
Nc1ccc2c(c1)N1CCN=C1S2 -0.461%
N#CC12CCCCC1CC1CCCCC1(C#N)N2Cc1ccccn1 (centres undefined) 3.99%
COc1ccc(C=NCCCN2CCOCC2)cc1 -8.54%
COc1cc(OC)cc(C(=O)N2CCC(N3CCCCCC3)CC2)c1 -0.714%
CNC(=O)CC(C(=O)O)c1ccc(OC(C)C)cc1 (centres undefined) 5.59%
Cc1ccc(S(=O)(=O)c2cc3c(=O)n4ccccc4nc3n(C)c2=N)cc1 23.8%
Cn1c(=O)c2c(nc(NCc3ccco3)n2Cc2ccc(Cl)cc2Cl)n(C)c1=O 4.86%
CCCc1cc(=O)oc2c(CN3CCCC3)c(O)c(Cl)cc12 -8.98%
CC1(C)Cc2c(sc3c4nnnn4c4nnnn4c23)CO1 -28.3%
COc1cc([C@@H]2[C@H]3CNCC=C3C(C#N)=C(N)C2(C#N)C#N)ccc1OC(C)C 14%
CC(CN1CCN(C)CC1)OC(=O)c1ccc(Cl)cc1Cl (centres undefined) 12%
Cc1cc(N2C(=O)C(=O)/C(=C(/O)c3ccccc3)C2c2cccc(Br)c2)no1 (centres undefined) -11.1%
CCCCCNC(=O)C(C#N)c1nc2ccccc2nc1N1CC(C)OC(C)C1 (centres undefined) -18.2%
N#CC1=C(N)N(c2ccccc2)C(c2ccccc2)C1(C#N)C#N (centres undefined) -27.2%
O=C(NCc1ccco1)c1cnn2c(C(F)(F)F)cc(-c3ccco3)nc12 -3.32%
Cn1c(N2CCOCC2)nc2c1c(=O)n(Cc1ccc(Cl)cc1)c(=O)n2C 1.13%
CC1(C)Cc2c(c(N3CCCCC3)[nH]c(=S)c2C#N)CS1 3.57%
COc1ccccc1NC(=O)C1=C(C)NC(SCC(=O)c2ccc(C)cc2)=C(C#N)C1c1ccco1 (centres undefined) -8.91%
COc1ccc(N2CCN(C3CC(=O)NC3=O)CC2)cc1 (centres undefined) -0.252%
CCOC(=O)C(C)Sc1nc(-c2cccs2)ccc1C#N (centres undefined) 7.21%
COc1ccc(CCNc2oc(COc3ccccc3)nc2C#N)cc1 -23%
Cc1cc(C)n(-c2nnc(C)n2/N=C/c2ccco2)n1 4.26%
CCOC(=O)/C(C#N)=C1\Nc2ccccc2N=C1N(CC(C)C)CC(C)C 11.2%
CCN(CC)c1ccc(C2Nc3cccc4cccc(c34)N2)c(O)c1 -17.3%
COC(=O)CSC1=C(C#N)C(=O)NC2(CCCCC2)S1 1.61%
CC(C)Sc1nnc2n(CCc3ccccc3)c(=O)c3c4c(sc3n12)COC(C)(C)C4 -19.5%
CN(C)CCCOC(=O)c1ccc(Cl)cc1Cl 13.3%
COc1ccc(C2/C(=C(\O)c3ccc4c(c3)OCCO4)C(=O)C(=O)N2CCCN(C)C)cc1 (centres undefined) 8.31%
N#CCSc1nc2c(cc1C#N)CCCCCC2 -14.6%
